TNAP act mid DEA: human TNAP enzyme activators, primary screen, biochemical, luminescent, intermediate phosphate acceptor level; activation factor at 20 µM; AID 813, 2007; 64,000 tested, under 10 active; Alkaline phosphatase, tissue-nonspecific isozyme (Homo sapiens), P05186; purified TNAP, CDP-star luminescence, 100 mM DEA, 30 min; stronger effect = higher value; scale: 0 levamisole-inhibited, 1 vehicle-only enzyme;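 active = activation factor of at least 2 at 20 µM, relative to controls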
E coli RNAP: E. coli RNAP inhibitors, biochemical; E. coli RNA polymerase, fluorescence transcription assay; inhibition, %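 (tested at 10 µM)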; 62,000 compounds, 0.2% hits; in the data active = inhibition above about 20%;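 note: 0% = enzyme without compound and 100% = no enzyme blank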
PLAP act: PLAP enzyme activators, biochemical, luminescence, HTS; activation fold at 20 µM; 96,000 compounds, 1.2% hits; purified PLAP enzyme, luminescent substrate read-out; stronger effect = higher value; Alkaline phosphatase, placental type (Homo sapiens), P05187; AID 696, 2007; in the data active = activation fold above about 2
Target sequence (P05187 whole entry, looked up): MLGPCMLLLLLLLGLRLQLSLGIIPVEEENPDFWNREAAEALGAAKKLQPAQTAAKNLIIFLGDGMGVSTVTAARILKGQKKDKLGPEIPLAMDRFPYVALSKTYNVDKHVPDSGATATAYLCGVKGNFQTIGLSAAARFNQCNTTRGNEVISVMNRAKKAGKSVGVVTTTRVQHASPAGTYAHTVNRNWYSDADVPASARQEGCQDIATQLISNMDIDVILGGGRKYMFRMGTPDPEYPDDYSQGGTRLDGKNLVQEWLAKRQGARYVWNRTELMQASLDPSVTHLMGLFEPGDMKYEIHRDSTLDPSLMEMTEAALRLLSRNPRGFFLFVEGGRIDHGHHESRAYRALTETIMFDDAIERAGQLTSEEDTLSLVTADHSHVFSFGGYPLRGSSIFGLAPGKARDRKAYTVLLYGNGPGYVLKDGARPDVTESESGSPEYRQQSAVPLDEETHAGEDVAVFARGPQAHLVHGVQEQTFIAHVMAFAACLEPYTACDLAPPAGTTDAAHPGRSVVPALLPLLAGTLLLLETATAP
The depositor's hits bear a star; nt = no result shown. The sample as a whole holds a higher share of hits than the screen did.

SMILES | TNAP act mid DEA | E coli RNAP | PLAP act
Cc1ccc(NC(=O)CCC(=O)NNC(=O)Cc2ccccc2)cc1C | nt | nt | 1.5
Cc1ccccc1NC(=S)NNC(=O)c1ccoc1C | nt | nt | 2.1*
O=C(O)c1ccc(-n2c(-c3cc(-c4ccco4)[nH]n3)n[nH]c2=S)cc1 | nt | nt | 0.9
CCOC(=O)CSc1nnc(CSc2nc3sc4c(c3c(=O)[nH]2)CCC4)n1-c1ccccc1 | nt | nt | 2*
CCS(=O)(=O)N1Cc2ccccc2CC1C(=O)Nc1nc2ccccc2[nH]1 (configuration not stated) | 1 | 2.3 | 2.4*
CCc1ccc(C(=O)CSc2ncn[nH]2)cc1 | 1 | 10.2 | 2.4*
Nc1nnc(C(c2ccccc2)c2ccccc2)s1 | nt | nt | 0.8
Cc1cc(C)c(S(=O)(=O)N(CC(=O)NCc2cccnc2)C2CCCCC2)c(C)c1 | 1 | 3.5 | 2.3*
O=C(C1CCCN(S(=O)(=O)c2cccnc2)C1)N1CCn2c1nc1ccccc12 (configuration not stated) | 0.9 | 5.0 | 1.5
Cc1n[nH]c(=S)n1/N=C/c1ccc(-c2ccccc2[N+](=O)[O-])o1 | nt | nt | 2*
Oc1ccc(-c2[nH]ncc2-c2ccc(Cl)cc2)c(O)c1 | 1 | -1.5 | 1.6
CN1CCN(C(=O)CN(c2cccc(Cl)c2)S(=O)(=O)c2ccccc2)CC1 | 0.9 | 8.9 | 1.2
CNc1nc(SC)nc2ccsc12 | nt | nt | 1
Cc1cccc(NC(=S)NNC(=O)CCn2cc(C)cn2)c1 | nt | nt | 1.9
CCOC(=O)C1=CN(c2cccc(F)c2)C=C(C(=O)OCC)C1c1cc(OC)c(O)c([N+](=O)[O-])c1 | nt | nt | 1.4
Cn1cnc2c1c(=O)n(CC(O)CO)c(=O)n2C (configuration not stated) | 0.9 | 8.2 | 0.9
Cc1ccc(CNC(=O)c2ccc(Br)o2)cc1 | 0.9 | 5.6 | 1.1
CCNc1nc(NCC)nc(C(=O)OCCO)n1 | nt | nt | 1.2
COc1cc(C2c3c(-c4ccccc4)n[nH]c3C(=O)N2c2ccccc2)ccc1O (configuration not stated) | 1 | 10.0 | 2.2*
Cc1nc2sccc2c(=O)n1-c1cccc(Cl)c1 | nt | nt | 0.8
O=C(COc1ccc(S(=O)(=O)N2CCOCC2)cc1)Nc1ccccc1C(F)(F)F | nt | nt | 1
CC1CCCC(NC(=O)c2ccc3c(=O)n(CC4CCCO4)c(=O)[nH]c3c2)C1C (configuration not stated) | 0.9 | -0.4 | 1.1
O=C(CCCNS(=O)(=O)c1cccs1)N1CCN(c2ccc(F)cc2)CC1 | 0.9 | 14.8 | 1.4
COc1ccc(NC(=O)CSc2ncn[nH]2)c([N+](=O)[O-])c1 | nt | nt | 1
O=C(/C=C/c1ccccc1)NNC(=O)c1cccnc1 | nt | nt | 2*
SMILES | TNAP act mid DEA | E coli RNAP | PLAP act
CN1CCN(Cc2c(O)ccc3occ(C(=O)c4ccccc4)c23)CC1 | 0.9 | 9.9 | 1.3
CCOC(=O)N1CCN(C(=O)CSc2nc3c(cnn3-c3ccc(Cl)cc3)c(=O)[nH]2)CC1 | 0.9 | 4.9 | 1.3
Cc1cccc(NC(=S)NNC(=O)c2ccco2)c1 | nt | nt | 2.1*
NC(=O)CSc1nnc(COc2ccccc2)n1C1CCCCC1 | 0.9 | -1.4 | 1.2
Cc1cnn(C(=O)c2ccccc2Br)c1 | 1 | 4.7 | 1
O=C(NCc1ccc2c(c1)OCO2)C1CCN(Cc2cnn(-c3ccccc3)c2-n2cccc2)CC1 | 1 | 8.2 | 2.5*
COc1cccc(Oc2cn[nH]c2-c2ccc(OC)cc2O)c1 | 1 | 4.0 | 2.2*
O=C(NCCc1ccccc1)c1ccccc1NS(=O)(=O)N1CCCC1 | 0.9 | 1.1 | 1.2
COc1ccc(OC)c(C(=O)c2ccc(C(=O)N3CCCCC3)cc2)c1 | 0.9 | 10.6 | 1.1
CCOc1ccc(-c2[nH]ncc2Oc2cccc(OC)c2)c(O)c1 | 1.1 | 4.4 | 2.6*
CCOc1ccc2[nH]c(=S)[nH]c2c1 | nt | nt | 1.8
O=C(O)c1ccc(CSc2ncn[nH]2)cc1 | 0.9 | 12.0 | 1
C=CCNC(=S)NNC(=O)C(CCC(C)C)CC(C)O (configuration not stated) | nt | nt | 2.7*
O=S(=O)(NC12CC3CC(CC(C3)C1)C2)c1ccc(F)cc1 | nt | nt | 0.8
N#CC1=C(S)N=C(N)C(c2nc(-c3ccccc3)cs2)C12CCCCC2 (configuration not stated) | nt | nt | 2.2*
CCc1ccc(C(=O)CN(C#N)c2nc(C)cc(C)n2)cc1 | nt | nt | 2.7*
COc1ccc(-n2c(N)c(C(=O)NCC3CCCO3)c3nc4ccccc4nc32)c(OC)c1 (configuration not stated) | 1 | -7.4 | 2*
Cc1cc(NC(=O)c2c(F)cccc2F)n(-c2nc3ccccc3[nH]2)n1 | nt | nt | 1.2
CCCNCC(O)COc1ccccc1C(=O)CCc1ccccc1 (configuration not stated) | 0.9 | nt | nt
COc1ccc(-c2[nH]ncc2-c2ccc(Cl)cc2)c(O)c1 | 1 | 3.9 | 2*
Cc1ccc(-n2c(C)cc(C(=O)CSc3n[nH]c(N)n3)c2C)cc1 | nt | nt | 1.4
COc1cc(CSc2ncn[nH]2)c(OC)cc1CSc1ncn[nH]1 | 0.4 | 7.8 | 1.1
CCN(CC)CCNC(=O)c1c(O)c2cc(OC)c(OC)cc2[nH]c1=O | 1 | -3.3 | nt
Cc1cc(C(=O)CSc2n[nH]c(N)n2)c(C)n1C1CC1 | nt | nt | 1.3
COCCCNC(=S)NNC(=O)c1cccnc1 | nt | nt | 2.7*
SMILES | TNAP act mid DEA | E coli RNAP | PLAP act
COc1ccccc1N(CC(=O)Nc1cccnc1)S(=O)(=O)c1ccccc1 | nt | nt | 1
CCc1cc(C(=O)Cc2nc3ccccc3[nH]2)c(O)cc1O | 1 | 6.5 | 2.3*
Cc1ccsc1C(=O)NNC(=O)Nc1ccc(Cl)c(Cl)c1 | nt | nt | 1
C/C(=N\NC(=O)c1c[nH]c2ccccc12)c1ccco1 | nt | nt | 2.3*
COc1ccc(NC(=O)NCCCN2CCN(c3cc(C)ccc3C)CC2)cc1 | 0.9 | 7.5 | 2*
N#CC1=C(SCc2ccccc2Cl)NC(=O)C(C(N)=O)C1 (configuration not stated) | 0.9 | 9.1 | 1.5
O=C(CSc1nnc(-c2cccs2)n1-c1ccccc1)c1ccc2c(c1)OCCO2 | 0.9 | 1.4 | 1
CC(=NCCN1CCN(C(=S)Nc2ccccc2)CC1)C1=C(O)CC(C)(C)CC1=O | nt | nt | 1.2
O=C(O)CSCC(=O)NCc1ccccc1 | 0.9 | 2.5 | 1
O=C(O)CSc1ncn[nH]1 | 0.9 | 9.5 | 0.7

Screening results deposited in PubChem by several laboratories.
